The values below come from ChEMBL document CHEMBL1201862, “PubChem BioAssay data set” (2004).

SMILES strings stand for the structures. The whole screen tested about 400,000 compounds, of which about 2,100 (0.53%) were called active. About 14% were inconclusive and are not listed. The rule behind the calls is not given here. Shown is part of a subset that was picked to be rich in actives.

Sequence of Ataxin-2 (Homo sapiens) (Q99700 whole entry): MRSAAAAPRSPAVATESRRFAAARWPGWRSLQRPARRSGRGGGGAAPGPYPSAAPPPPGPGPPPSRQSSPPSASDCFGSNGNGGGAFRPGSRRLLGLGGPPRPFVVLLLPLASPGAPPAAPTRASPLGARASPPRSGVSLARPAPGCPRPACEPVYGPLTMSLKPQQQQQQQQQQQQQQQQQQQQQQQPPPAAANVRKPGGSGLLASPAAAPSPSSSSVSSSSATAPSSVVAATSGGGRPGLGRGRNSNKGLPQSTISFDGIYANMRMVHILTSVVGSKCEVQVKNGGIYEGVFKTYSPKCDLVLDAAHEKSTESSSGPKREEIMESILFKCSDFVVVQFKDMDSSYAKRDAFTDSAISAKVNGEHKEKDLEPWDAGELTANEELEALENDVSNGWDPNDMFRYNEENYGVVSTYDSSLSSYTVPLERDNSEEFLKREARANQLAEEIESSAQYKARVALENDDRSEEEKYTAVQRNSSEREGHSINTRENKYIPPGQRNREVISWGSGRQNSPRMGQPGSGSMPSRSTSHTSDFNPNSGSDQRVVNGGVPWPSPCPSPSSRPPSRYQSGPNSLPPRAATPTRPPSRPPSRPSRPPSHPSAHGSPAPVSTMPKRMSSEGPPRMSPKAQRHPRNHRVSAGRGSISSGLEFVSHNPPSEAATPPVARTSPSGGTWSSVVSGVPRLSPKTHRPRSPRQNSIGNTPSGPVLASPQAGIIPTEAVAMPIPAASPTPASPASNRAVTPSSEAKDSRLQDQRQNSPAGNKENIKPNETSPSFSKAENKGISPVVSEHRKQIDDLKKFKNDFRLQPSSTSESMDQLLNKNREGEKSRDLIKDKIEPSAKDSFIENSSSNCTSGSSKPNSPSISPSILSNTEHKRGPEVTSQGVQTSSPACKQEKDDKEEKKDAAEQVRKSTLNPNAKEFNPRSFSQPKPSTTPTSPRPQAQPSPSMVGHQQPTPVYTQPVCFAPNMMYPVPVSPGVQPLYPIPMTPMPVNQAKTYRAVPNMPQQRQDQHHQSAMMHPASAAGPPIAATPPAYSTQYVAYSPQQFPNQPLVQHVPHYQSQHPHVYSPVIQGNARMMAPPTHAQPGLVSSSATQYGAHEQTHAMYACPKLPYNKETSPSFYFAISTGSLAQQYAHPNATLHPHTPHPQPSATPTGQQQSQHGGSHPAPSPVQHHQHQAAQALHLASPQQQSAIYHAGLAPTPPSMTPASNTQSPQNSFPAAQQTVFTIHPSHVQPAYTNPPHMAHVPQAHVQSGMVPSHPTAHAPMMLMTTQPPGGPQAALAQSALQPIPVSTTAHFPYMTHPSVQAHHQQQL

This test addresses Ataxin-2 (Homo sapiens) (UniProt Q99700). As to the kind of experiment: qHTS for Inhibitors of ATXN expression. Format: functional. (In qHTS, concentration-response curves come from the screen itself.)
Take `Cc1ccc(C(=O)NCCc2ccccc2)cc1N1CCCC1=O`: the Potency entry is “inactive”. For `CC1=NN(c2ccccc2)C(=O)C1/C=N/c1ccc(N(C)C)cc1` (stereo not drawn) the value was “inactive”. Consider `Clc1ccc(SCc2csc(N3CCOCC3)n2)cc1`, for which the Potency result is “inactive”.

As to `COc1ccc(C)cc1NC(=O)C1CCCN1S(=O)(=O)c1ccccc1F` (stereo not drawn), the Potency result is “inactive”.

Regarding `CCN(CC)c1ccc(C=C(c2nnnn2-c2ccccc2)c2nnnn2-c2ccccc2)cc1`, the Potency result was “inactive”. For `CC(=O)Oc1c(Cl)cc(Cl)cc1/C=C/c1ccc2ccccc2n1` the value was “inactive”; for `O=C(Oc1ccc2ccc(=O)oc2c1)c1cccs1`, “inactive”. For `COc1ccc(N2C(=O)CC(Nc3ccc(C(=O)O)cc3)C2=O)cc1OC` (stereo not drawn) the value was “inactive”. Consider `O=C1C=C(N2CCCCC2)c2ccccc2C1=O`, for which the Potency was 18.9 µM (active). For `Cc1cccc(C(=O)/N=c2/c(C#N)cc3c(=O)n4cccc(C)c4nc3n2Cc2ccco2)c1` the value was “inactive”; for `CCCNC(=O)c1nnsc1[S+]([O-])c1ccc(Cl)cc1` (stereo not drawn), 6.7 µM (active); for `Clc1ccc2c(SCC3CO3)c3ccccc3nc2c1` (stereo not drawn), 23.8 µM (active).

Consider `Nc1ccc2nn(-c3ccc(F)cc3)nc2c1`, for which the Potency entry is “inactive”. Consider `Cc1cccn2c(=O)c3cc(C(=O)NC(C)c4ccccc4)c(=N)n(CCCO)c3nc12` (stereo not drawn), for which the Potency result is “inactive”.

For `Cc1ccc2c(c1)[nH]c1c(N3CCN(Cc4ccccc4)CC3)ncnc12`, the Potency was 11.2 µM (active). As to `Cc1c(CCOC(=O)CC23CC4CC(CC(C4)C2)C3)sc[n+]1CC(=O)c1ccccc1`, the Potency was 29.9 µM (active). Consider `Cc1cccc(NC(=O)C(C)Oc2ccc(C)nc2[N+](=O)[O-])c1` (stereo not drawn), for which the Potency result was “inactive”. For `Brc1ccccc1-c1nnc(SCc2nc3ccccc3s2)o1` the value was “inactive”; for `O=C(COc1ccc(Cl)cc1)NNC(=O)CSc1nncs1`, “inactive”; for `COC(=O)c1ccc(NC(=O)c2c(NCc3ccc(OC)c(OC)c3)sc3c2CCCC3)cc1`, 17.8 µM (active). For `CC(=O)Nc1ccc(CN2CCN(C3CCCCC3)C(CCO)C2)cc1` (stereo not drawn) the value was “inactive”; for `Cc1cc(C)nc(NS(=O)(=O)c2ccc(N/C=C\C(=O)c3cccs3)cc2)n1`, “inactive”.

Consider `CCc1ccc(OCCSc2nc3ccccc3n2CCC(=O)O)cc1`, for which the Potency result was “inactive”. For `COc1ccc(/C=N/NC(=O)c2sccc2C)c2ccccc12` the value was “inactive”; for `CCC(/C=C1\Sc2ccc(OC)cc2N1CCO)=C\c1sc2ccc(OC)cc2[n+]1CCO`, 17.8 µM (active); for `CCOC(=O)N1CCN(C(=O)c2cccn3c(=O)c4cc(Br)ccc4nc23)CC1`, “inactive”. Turning to `CCc1ccccc1NC(=O)CN(C)C(=O)Cn1ncc(Cl)c(Cl)c1=O`, the Potency was 35.5 µM (active). For `CN(C(=O)CN1C(=O)c2cccc(N)c2C1=O)C1CCCCC1`, the Potency entry is “inactive”.

As for `COc1ccc(C(=O)CCN2CCc3cc(OC)c(OC)cc3C2)cc1`, the Potency was 26.7 µM (active). As to `Cc1csc(N=Nc2ccc(N(C)C)cc2)[n+]1[O-]`, the Potency is 14.1 µM (active). For `CCCCCCc1cc2cc(S(=O)(=O)c3ccc(F)cc3)c(=O)oc2cc1O` the value was “inactive”; for `COc1ccc(OC)c(S(=O)(=O)Nc2ccc(O)c3ccccc23)c1`, 28.2 µM (active).

As for `CN(CC(=O)Nc1ccccc1Cl)C(=O)CN1C(=O)NC(c2ccccc2)(c2ccccc2)C1=O`, the Potency entry is “inactive”. For `Cc1cccc(C2=NN(c3ccccc3)[C@@H](C(=O)N3CCOC3=O)[C@@H]2c2ccc(Cl)cc2)c1` the value was “inactive”.

On to `COc1ccc(C(=O)/C=C2\Sc3ccccc3N2C)cc1`, for which the Potency entry is “inactive”. Take `O=C(CCCNC1=NS(=O)(=O)c2ccccc21)Nc1ccc(Cl)cc1`: the Potency result is “inactive”.

Take `CC(=O)n1c(/C=N/c2ccccc2)c(O)c2ccccc21`: the Potency entry is “inactive”. For `C=CCn1cc[n+](-c2nc3ccccc3nc2[N-]S(=O)(=O)c2cccs2)c1` the value was “inactive”; for `O=C(O)c1c2c(nc3ccccc13)/C(=C/c1ccc(O)cc1)CC2`, “inactive”.

Turning to `O=C(O)c1cc([N+](=O)[O-])ccc1-c1ccc([N+](=O)[O-])cc1C(=O)O`, the Potency result was “inactive”. For `c1cncc(-c2nnc(-c3cccnc3)nn2)c1` the value was 35.5 µM (active); for `Cc1ccc(C)c(N(C)S(=O)(=O)c2ccc3[nH]cc(C(=O)NC4CCCC4)c(=O)c3c2)c1`, 28.2 µM (active); for `CCc1cc(=O)oc2cc(O[C@@H]3O[C@H](CO)[C@@H](O)[C@H](O)[C@H]3O)c(Cl)cc12`, “inactive”. For `Cc1cc(NN)nc(NS(=O)(=O)c2ccc(Cl)cc2)n1` the value was “inactive”; for `CCOC(=O)c1cnc2ccc(C)cc2c1Nc1ccc(N(CC)CC)cc1`, 28.2 µM (active); for `C[C@@H]1CN([C@H](C)CO)S(=O)(=O)c2ccc(C#Cc3ccccc3F)cc2O[C@@H]1CN(C)C(=O)Cc1ccccc1`, 25.1 µM (active).

On to `CC(C)(C)c1ccc2c(c1)OC(C(=O)N/N=C\c1ccncc1)CO2` (stereo not drawn), for which the Potency result is “inactive”. For `COc1ccc(N2C(=O)CC(NNc3ncc(Cl)cc3Cl)C2=O)cc1` (stereo not drawn), the Potency entry was “inactive”.

With `O=S(=O)(Nc1ccccc1N1CCOCC1)c1ccccc1C(F)(F)F`, the Potency entry was “inactive”. For `COc1ccc(-c2cc(C(=O)Nc3cc(S(N)(=O)=O)ccc3C)c3ccccc3n2)cc1OC`, the Potency result is “inactive”. Consider `O=c1oc(-c2ccccc2)cc(Cl)c1Cl`, for which the Potency is 29.9 µM (active). For `CCCN(CCC)c1ccc(/C=C/c2ccc3cc(OCC)ccc3n2)cc1` the value was “inactive”. As to `CCOC(=O)COc1ccc2c(C#N)c3ccccn3c2c1`, the Potency entry is “inactive”. For `CC(C)(C)c1ccc(OCC(=O)NNC(=O)Nc2ccccc2)cc1` the value was “inactive”. For `CCCc1c(-c2ccc(O)cc2)nn(-c2ccc(O)cc2)c1-c1ccc(O)cc1` the value was 25.1 µM (active). For the molecule `COc1ccc(-c2nn(-c3ccccc3)cc2/C=C(\CC(=O)O)c2nc3ccccc3s2)cc1OC`, the Potency result is “inactive”.

Consider `C=Cc1ncc(OC)c2c1[nH]c1ccccc12`, for which the Potency is 11.9 µM (active). For `COc1cccc(-c2ccc3c(N)c(C(=O)NC4CC4)sc3n2)c1` the value was “inactive”.

For `O=C(CN1C(=O)NC2(CCc3ccccc32)C1=O)Nc1ccc(Br)cc1F` (stereo not drawn), the Potency result is “inactive”. For `CN(C)CCCNC(=O)c1cc2sc3ccccc3c2s1` the value was “inactive”; for `C/C(=N\NC(=O)C1(C)CC1(Br)Br)c1cccc(NC(=O)c2ccc(C)o2)c1` (stereo not drawn), 35.5 µM (active); for `CCOC(=O)N1CCN(c2nc(-c3ccccc3)c3ccccc3n2)CC1`, “inactive”. Take `Cc1cc(C(=O)N2CCN(C(=O)c3ccco3)CC2)ccc1[N+](=O)[O-]`: the Potency result was “inactive”. In the case of `CN(C)C(=O)c1cccc(-c2cccc(-c3nc(C(=O)NCc4ccccc4)cc4c3[C@@H](CCO)N([S+]([O-])C(C)(C)C)C4)c2)c1` (stereo partly drawn), the Potency is 25.1 µM (active). For `Cc1ccc(S(=O)(=O)/N=c2\ccc(Cl)cn2C(F)F)cc1` the value was “inactive”.

On to `CCC(C)[C@@H](NC(=O)OC(C)(C)C)c1nnc(S(=O)(=O)Cc2cccc(C)c2)o1` (stereo partly drawn), for which the Potency is 22.4 µM (active). For `Cc1cc(F)ccc1NC(=O)c1sc2nc(-c3cccs3)ccc2c1N` the value was “inactive”; for `CNC(=O)c1sc(N2N=C3/C(=C/c4ccccc4)CCCC3C2c2ccccc2)nc1C` (stereo not drawn), “inactive”.
